The nature of assay [1]: qHTS assay to identify small molecule antagonists of the estrogen related receptor (ERR) signaling pathway from Tox21 library - cell viability counter screen (AID 1224834). Also: nearly all actives have a fitted effect of over 30% in size. Also: potency is read from the fitted curve at half-maximal effect. Put shortly: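 CellTiter-Fluor fluorescence measured; ERR cells; 17.5 h compound incubation at 37 C; 30 min reagent step.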
(qHTS replaces the single test concentration by a dilution series.)

Assay [2] concerns the target Luciferin 4-monooxygenase (Photinus pyralis) (UniProt P08659). Put plainly: qHTS assay to identify small molecule inhibitors of firefly luciferase (AID 1224835). Also: nearly all actives have a fitted effect of over 25% in size. Also: potency is read from the fitted curve at half-maximal effect. Put shortly: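 Quantitative HTS format; KM concentrations of both substrates. Purified P. pyralis FLuc activity quantified from luminescence images.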
Assay [3] is described as follows: qHTS assay to identify small molecule agonists of the constitutive androstane receptor (CAR) signaling pathway - cell viability counter screen (AID 1224836). Also: nearly all actives have a fitted effect of over 45% in size. Also: potency is read from the fitted curve at half-maximal effect. Put shortly: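 Double-stable HepG2 hepatoma cells (hCAR plus CYP2B6-2.2kb) are treated for 23 h at 37 C with test compounds in 15-point concentration series. PK11195 at 0.75 uM final is co-added. Cell viability is quantified by CellTiter-Fluor.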

A short description of assay [4]: qHTS assay to identify small molecule antagonists of the constitutive androstane receptor (CAR) signaling pathway - cell viability counter screen (AID 1224837). Also: nearly all actives have a fitted effect of over 45% in size. Also: potency is read from the fitted curve at half-maximal effect. A digest of the protocol:
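Using CellTiter-Fluor, viability is scored in HepG2 cells stably carrying hCAR and a 2.2kb CYP2B6 reporter after 23 hr compound exposure across 15 concentrations, with CITCO present at 50 nM.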

For assay [5], the target named is Nuclear receptor subfamily 1 group I member 3 (Homo sapiens) (UniProt Q14994). Briefly: qHTS assay to identify small molecule antagonists of the constitutive androstane receptor (CAR) signaling pathway (AID 1224838).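 Also: HepG2 cells stably expressing hCAR with CYP2B6 luciferase reporter stimulated by CITCO; nearly all actives have a fitted effect of over 40% in size.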 Also: potency is read from the fitted curve at half-maximal effect. A digest of the protocol:
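Reporter luminescence was quantified after 24 h exposure of hCAR/CYP2B6-2.2kb double-stable HepG2 cells to compounds at 15 concentrations in the presence of 50 nM CITCO final.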

Assay [6] shares this target. Put plainly: qHTS assay to identify small molecule agonists of the constitutive androstane receptor (CAR) signaling pathway (AID 1224839). Also: nearly all actives have a fitted effect of over 15% in size. Also: potency is read from the fitted curve at half-maximal effect. A digest of the protocol:
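Readout: firefly luciferase luminescence via ONE-Glo. System: HepG2 double-stable for hCAR and CYP2B6-2.2kb. Conditions: 15-point compound titration, PK11195 at 0.75 uM final, 24 h incubation.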

The nature of assay [7]: qHTS assay to identify small molecule antagonists of the estrogen related receptor signaling pathway with the pleiotropic PPARgamma coactivator (PGC) from Tox21 10K library - cell viability counter screen (AID 1224840; active = well fitted cell-killing curve with a large enough effect in the repeat runs, not every such curve was filed as active; also: nearly all actives have a fitted effect of over 40% in size; also: potency is read from the fitted curve at half-maximal effect). Put shortly: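 Here the PGC/ERR cells serve as a cytotoxicity control: they are exposed to compounds for 17.5 hours at 37 C, and live-cell signal is quantified using CellTiter-Fluor fluorescence.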

The nature of assay [8]: qHTS assay to identify small molecule antagonists of the estrogen related receptor signaling pathway with the pleiotropic PPARgamma coactivator (PGC) from Tox21 10K library (AID 1224841; call rule not given here; also: actives are mostly falling curves and most rising ones were filed inactive; nearly all actives have a fitted effect of over 50% in size; also: potency is read from the fitted curve at half-maximal effect). A digest of the protocol:
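Each well held 2,000 PGC/ERR cells, pre-incubated six hours (37 C, 5% CO2). Test substances in DMSO were added by pin tool and left for 18 h at 37 C before luciferase detection by One-Glo.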

A short description of assay [9]: qHTS assay to identify small molecule agonists of the estrogen related receptor signaling pathway with the pleiotropic PPARgamma coactivator (PGC) from Tox21 10K library (AID 1224842). Also: nearly all actives have a fitted effect of over 15% in size. A digest of the protocol: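 PGC/ERR reporter cells (NTP line) were seeded 2,000 per well, rested 6 h at 37 C/5% CO2, then pin-dosed with compounds in DMSO for 18 h at 37 C; luciferase read by One-Glo luminescence after 30 min at room temperature.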

In assay [10] the target is Thyrotropin receptor (Homo sapiens) (UniProt P16473). Briefly: qHTS assay to identify small molecule agonists of the thyroid stimulating hormone receptor (TSHR) signaling pathway (AID 1224843; calls by dose curve; also: nearly all actives have a fitted effect of over 45% in size; also: potency is read from the fitted curve at half-maximal effect). Put shortly:
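TSHR-expressing HEK293 cells (800 per well) were exposed to compounds for 30 min at room temperature. cAMP was then detected by HTRF competition with cAMP-d2 and anti-cAMP cryptate, read after 1 h at room temperature. Fifteen concentrations, triplicate.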

Inconclusive results are not listed. Values without a mark were called inactive. Activity calls are given as the source filed them. Unless noted, calls follow the shape of the dose curve; as a rule, active = well fitted curve in the direction sought with a large enough effect in the repeat runs; inconclusive = weak or mixed curves; inactive = no such curve, though single readings can be large; an effect the other way counts as inactive or inconclusive.

Sequence of Nuclear receptor subfamily 1 group I member 3 (Homo sapiens) (Q14994 whole entry, looked up): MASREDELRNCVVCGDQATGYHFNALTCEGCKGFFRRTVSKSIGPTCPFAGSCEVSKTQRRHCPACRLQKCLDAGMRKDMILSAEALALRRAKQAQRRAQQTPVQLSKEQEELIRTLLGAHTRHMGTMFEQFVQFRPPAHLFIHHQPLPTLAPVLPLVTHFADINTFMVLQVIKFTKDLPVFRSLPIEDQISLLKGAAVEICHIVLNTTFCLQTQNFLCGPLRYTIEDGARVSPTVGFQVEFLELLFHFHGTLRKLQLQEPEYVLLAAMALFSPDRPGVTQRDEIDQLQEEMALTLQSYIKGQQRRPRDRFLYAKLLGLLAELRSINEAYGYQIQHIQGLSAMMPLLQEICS
Sequence of Luciferin 4-monooxygenase (Photinus pyralis) (P08659 whole entry, looked up): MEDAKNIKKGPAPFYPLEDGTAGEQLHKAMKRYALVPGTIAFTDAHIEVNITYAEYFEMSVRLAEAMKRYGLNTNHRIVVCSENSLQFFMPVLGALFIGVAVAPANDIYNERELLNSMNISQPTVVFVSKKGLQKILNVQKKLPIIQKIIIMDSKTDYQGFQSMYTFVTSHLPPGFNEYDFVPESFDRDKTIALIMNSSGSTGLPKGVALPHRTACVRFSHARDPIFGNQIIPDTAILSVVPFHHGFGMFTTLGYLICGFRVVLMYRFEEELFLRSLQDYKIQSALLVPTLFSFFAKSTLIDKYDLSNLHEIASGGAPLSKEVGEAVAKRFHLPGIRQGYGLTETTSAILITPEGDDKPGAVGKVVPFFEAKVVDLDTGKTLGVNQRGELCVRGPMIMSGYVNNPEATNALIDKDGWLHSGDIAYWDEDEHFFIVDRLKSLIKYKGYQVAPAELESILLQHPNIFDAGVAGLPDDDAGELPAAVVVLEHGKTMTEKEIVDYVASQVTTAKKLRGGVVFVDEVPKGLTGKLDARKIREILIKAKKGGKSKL
Sequence of Thyrotropin receptor (Homo sapiens) (P16473 whole entry, looked up): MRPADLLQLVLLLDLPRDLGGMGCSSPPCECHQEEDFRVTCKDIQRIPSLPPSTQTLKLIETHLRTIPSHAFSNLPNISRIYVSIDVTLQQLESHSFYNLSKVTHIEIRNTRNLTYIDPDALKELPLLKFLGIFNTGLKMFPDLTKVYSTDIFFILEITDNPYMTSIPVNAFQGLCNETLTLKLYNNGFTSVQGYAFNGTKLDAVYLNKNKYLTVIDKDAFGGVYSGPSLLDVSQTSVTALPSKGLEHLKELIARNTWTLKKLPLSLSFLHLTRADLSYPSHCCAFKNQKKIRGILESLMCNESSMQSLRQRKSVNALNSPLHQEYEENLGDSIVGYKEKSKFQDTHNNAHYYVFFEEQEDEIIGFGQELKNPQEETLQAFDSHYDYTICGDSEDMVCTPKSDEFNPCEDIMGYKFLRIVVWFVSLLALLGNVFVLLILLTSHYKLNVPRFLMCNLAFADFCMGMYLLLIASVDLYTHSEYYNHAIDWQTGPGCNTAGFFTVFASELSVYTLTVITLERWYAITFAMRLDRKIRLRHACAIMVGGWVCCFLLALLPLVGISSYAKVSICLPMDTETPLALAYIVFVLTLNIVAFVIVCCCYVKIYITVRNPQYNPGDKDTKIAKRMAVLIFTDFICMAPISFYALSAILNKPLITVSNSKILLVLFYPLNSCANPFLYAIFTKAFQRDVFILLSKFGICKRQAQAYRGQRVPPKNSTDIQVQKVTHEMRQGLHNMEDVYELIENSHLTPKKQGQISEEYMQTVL

`CN(C)[C@@H]1C(=O)C(C(N)=O)=C(O)[C@@]2(O)C(=O)C3=C(O)c4c(O)cccc4C[C@H]3C[C@@H]12`: the Potency result in assay [1], in [2], in assay [3], in [4], in assay [5] and in [6] was “inactive” each time. The Potency entry in assay [7], in assay [9] and in assay [10] was “inactive” throughout. Besides, the Potency in assay [8] is 26.6 µM (active).

Consider `CCCCN(CCCC)C(=O)N(CCCC)CCCC`, for which the Potency entry in [1], in assay [2], in assay [3], in [4], in assay [5] and in assay [7] was “inactive” throughout. In [6], the Potency was 30.6 µM (active).

For `CC(C)CCCCCCCCCCCCCCC(=O)O`, the Potency entry in assay [1], in assay [3], in assay [4], in [5], in assay [6] and in assay [7] was “inactive” throughout. For the same molecule, the Potency result in [8] and in assay [9] was “inactive” each time. The Potency in assay [2] was 35.6 µM (active).

For the molecule `Cc1cc(O)c(Cl)c(C)c1Cl`, the Potency result in assay [1], in [2], in [3], in assay [4], in assay [5] and in [6] was “inactive” in each case. Further, the Potency result in assay [7], in assay [8], in assay [9] and in assay [10] was “inactive” each time.

For `CCC(C)Nc1ccc(NC(C)CC)cc1` (stereo not given), the Potency was 19.7 µM (active) in assay [1]; 40.7 µM (active) in assay [2]; 19.7 µM (active) in assay [3]; 31.2 µM (active) in assay [4]; 27.8 µM (active) in assay [5]; 15.7 µM (active) in assay [7]. In addition, the Potency in assay [8] was 8.8 µM (active). In addition, the Potency result in assay [6] and in assay [9] was “inactive” throughout.

For `CCCC(c1cc(C(C)(C)C)c(O)cc1C)c1cc(C(C)(C)C)c(O)cc1C`, the Potency was 19.6 µM (active) in assay [1]; 39 µM (active) in [3]; 31 µM (active) in assay [4]; 24.6 µM (active) in assay [5]; 22 µM (active) in [7]; 24.6 µM (active) in assay [8]. Moreover, the Potency in assay [10] is 6.19 µM (active). Also, the Potency entry in assay [2], in assay [6] and in assay [9] was “inactive” in each case.

Consider `CCC1OCC(COc2ccc(Oc3ccccc3)cc2)O1` (stereo not given), for which the Potency entry in assay [1], in assay [3], in assay [4], in assay [5], in assay [7] and in assay [8] was “inactive” each time. Moreover, the figures for the Potency in assay [2] and in assay [6] were 17.8 µM (active) and 21.7 µM (active), respectively.

As to `N=C1N=C(N)c2ccccc21`, the Potency was 43.3 µM (active) in assay [1], 48.6 µM (active) in [3], 54.5 µM (active) in [4] and 17.2 µM (active) in assay [5]. The Potency result in [2] and in [6] was “inactive” in each case.

As for `CCC(N)(CO)CO`, the Potency result in assay [1], in [2], in assay [3], in assay [4], in assay [5] and in assay [6] was “inactive” in each case. In addition, the Potency result in assay [7], in [8] and in [9] was “inactive” throughout.

Consider `Cc1cc(CCN2CCN(c3nsc4ccccc34)CC2)cc2c1NC(=O)CC2(C)C`, for which the Potency is 30.6 µM (active) in [1]; 48.6 µM (active) in assay [3]; 54.5 µM (active) in [4]; 21.7 µM (active) in assay [6]; 27.3 µM (active) in assay [7]; 7.7 µM (active) in assay [8]. Besides, the Potency result in assay [2], in assay [5] and in assay [9] was “inactive” each time.

Consider `O=c1[nH]sc2ccccc12`, for which the Potency is 61.1 µM (active) in assay [1]; 20 µM (active) in assay [2]; 54.5 µM (active) in [3]; 27.3 µM (active) in [4]; 21.7 µM (active) in assay [5]; 48.6 µM (active) in assay [7]. Moreover, in assay [8], the Potency is 27.3 µM (active). Also, the Potency result in assay [6] and in assay [9] was “inactive” throughout.

As to `O=C(O)c1ccc(Cl)c(Cl)c1`, the Potency entry in [1], in [2], in [3], in assay [4], in assay [5] and in [6] was “inactive” throughout. Also, the Potency entry in assay [7], in assay [8], in assay [9] and in [10] was “inactive” each time.

`O=c1[nH]cnc2nc[nH]c12`: the Potency entry in assay [1], in assay [2], in assay [3], in [4], in assay [5] and in assay [6] was “inactive” in each case. The Potency result in assay [7], in assay [8], in [9] and in assay [10] was “inactive” each time.

`CCCCCCCC(=O)[O-].CCCCCCCC(=O)[O-].[Zn+2]`: the Potency entry in [1], in assay [3], in assay [4], in assay [5], in [6] and in assay [7] was “inactive” in each case. In addition, in [2], the Potency was 34.7 µM (active).

In the case of `COc1cc(-c2ccc(N=C=O)c(OC)c2)ccc1N=C=O`, the Potency result in assay [1], in assay [2], in [3], in [4], in assay [5] and in assay [6] was “inactive” in each case. Also, the Potency result in assay [7], in [8] and in assay [9] was “inactive” throughout.

For `CCCC(C)c1ccccc1O` (stereo not given), the Potency entry in assay [1], in assay [2], in [3], in assay [4], in [5] and in [6] was “inactive” each time. The Potency entry in [7] is “inactive”.

Turning to `CN(C)C(=O)C1(N2CCCCC2)CCN(CC[C@@]2(c3ccc(Cl)c(Cl)c3)CN(C(=O)c3ccccc3)CCO2)CC1`, the Potency in assay [1] is 50.9 µM (active); in assay [3], 50.9 µM (active); in assay [4], 50.9 µM (active); in [5], 50.9 µM (active); in assay [7] it was 28.6 µM (active); in assay [8], 50.9 µM (active). Further, the Potency result in assay [2], in assay [6] and in [9] was “inactive” each time.

Turning to `CCC(C)(C)C1CCCCC1OC(C)=O` (stereo not given), the Potency entry in assay [1], in [2], in assay [3], in assay [4], in [5] and in [6] was “inactive” each time. For the same molecule, the Potency result in assay [7], in [8], in [9] and in assay [10] was “inactive” throughout.

Take `Cc1cccc(N(C)C(=S)Oc2ccc3c(c2)C2CCC3C2)c1` (stereo not given): the Potency result in [1], in assay [2], in [3], in [4], in assay [5] and in assay [7] was “inactive” each time. Besides, the Potency entry in assay [8], in assay [9] and in assay [10] was “inactive” each time. In addition, the Potency in [6] is 21.1 µM (active).

As for `CCCCCCCCCCCCCCCS(=O)(=O)Oc1ccccc1`, the Potency entry in [1], in assay [2], in assay [3], in assay [4], in assay [5] and in assay [6] was “inactive” in each case. Further, in [7], the Potency entry is “inactive”.

The values are drawn from PubChem BioAssay (Tox21).
